Measurements from PubChem BioAssay AID1671190 (National Center for Advancing Translational Sciences (NCATS), 2021).
Among all 580,000 compounds or so, about 6,100 (1.1%) were called active. Roughly 15% stayed inconclusive and do not appear here. Many of the other results were omitted from the sample, so actives are more common in it than they were. Unmarked numbers belong to inactive results. Calls come from the whole dose curve; as a rule, active = well fitted inhibition curve with a large enough effect; inconclusive = small, poorly fitted or top-dose-only effect, or another doubt; inactive = no such curve, though single readings can be large or run the other way.

Each compound was assayed against Polyunsaturated fatty acid lipoxygenase ALOX12 (Homo sapiens) (UniProt P18054) (assay: Primary qHTS assay for inhibitors of human arachidonate 12S-lipoxygenase (ALOX12): Round 2). Settings: purified 12hLO, xylenol orange hydroperoxide absorbance; series mostly up to 108 µM; activity change, negative = inhibition: at the top concentration.
Sequence of Polyunsaturated fatty acid lipoxygenase ALOX12 (Homo sapiens) (P18054 whole entry, looked up): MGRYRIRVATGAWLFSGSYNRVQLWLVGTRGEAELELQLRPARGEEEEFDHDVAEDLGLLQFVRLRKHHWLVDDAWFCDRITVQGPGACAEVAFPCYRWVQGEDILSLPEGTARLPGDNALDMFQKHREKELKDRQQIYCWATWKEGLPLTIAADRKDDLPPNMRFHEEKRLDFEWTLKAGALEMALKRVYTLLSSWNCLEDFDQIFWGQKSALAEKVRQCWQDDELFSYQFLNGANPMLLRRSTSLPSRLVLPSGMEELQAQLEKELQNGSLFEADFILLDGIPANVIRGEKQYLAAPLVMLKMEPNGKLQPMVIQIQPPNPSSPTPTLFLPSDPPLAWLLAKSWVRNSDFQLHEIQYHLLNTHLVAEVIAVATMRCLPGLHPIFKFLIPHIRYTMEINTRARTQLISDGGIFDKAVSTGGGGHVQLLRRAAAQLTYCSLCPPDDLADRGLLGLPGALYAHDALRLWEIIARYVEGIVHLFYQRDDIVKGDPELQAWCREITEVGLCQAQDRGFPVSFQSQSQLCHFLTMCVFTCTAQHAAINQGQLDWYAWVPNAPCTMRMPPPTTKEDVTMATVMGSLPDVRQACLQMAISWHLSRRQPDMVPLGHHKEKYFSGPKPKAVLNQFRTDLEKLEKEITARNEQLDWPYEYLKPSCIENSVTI
Text: Assay Provider: Theodore R. Holman Ph.D. University of California, Santa Cruz, California Human lipoxygenase 12hLO is a member of the closely related lipoxygenase family of enzymes which catalyze the site-specific oxidation of arachidonic acid to various hormone precursor molecules and as such is a candidate for drug development in a variety of disease areas, such as cancer and inflammation. Inhibition of 12hLO activity was screened by utilizing arachidonic acid as a substrate. The extent of hydroperoxide product formation was measured by a secondary chromogenic reaction in which xylenol orange (XO, Sigma-Aldrich, cat. number 39,818-7) reacts with the ferric ions produced from the reaction between the hydroperoxide and ferrous ions. The Fe (III)-XO complex is characterized with red-shifted absorbance at 560 nm. A purified preparation of human 12hLO was supplied by Dr. Holman laboratory, University of California, Santa Cruz.
PROTOCOL TABLE SEQUENCE No. (e.g., 1, 2, 3, etc.); […] (e.g., Cells, Incubation, Reagent, etc.); VALUE; DESCRIPTION 1; Enzyme; 3 uL; 150 nM 12hLO enzyme solution dispensed in 1536-well Greiner black, clear bottom plates. 2; Compound; 23 nL; compounds and controls were added. 3; Incubate; 15 min; room temperature. 4; Substrate; 1 uL; 40 uM arachidonic acid (final concentration). 5; Incubate; 30 min; room temperature. 6; Reagent; 4 uL; Fe-XO solution was added to each well. 7; Incubation; 30 min; room temperature 8; Detector; absorbance; Read 1 at 405 nm absorbance using ViewLux (Perkin-Elmer) CCD imager. 9; Detector; absorbance; Read 2 at 573 nm absorbance using ViewLux (Perkin-Elmer) CCD imager. NOTES (numbers refer to sequence above) 1; 150 nM 12hLO (final concentration) in buffer solution (25 mM Hepes, 0.01% Triton X-100, pH 7.0) was dispensed in columns 1, 2, 5-48. Column 1 is neutral (100% activity). Buffer only was dispensed in columns 3 and 4 as no enzyme negative controls. The plates were covered with metal lids with gas-exchange holes. 2; Compounds were pin transferred via a Kalypsys Pin Tool (Wako USA) in column 5-48. Control compound was transferred in column 2, titration of nordihydroguaiaretic acid (NDGA, Sigma-Aldrich, N5023) with top concentration of 20 mM in DMSO then 1:3 dilution in duplicate. Dilution factor of 23 nL into 4 uL final assay volume. 3; Covered assay plates were incubated for 15 min at room temperature. 4; Substrate was added to start the reaction; 40 uM arachidonic acid (Sigma-Aldrich, St. Louis, MO) was dispensed throughout the plate. 6; Chromogenic detection reagent solution (divalent iron/xylenol orange, Fe-XO) was added to each well: 200 uM xylenol orange, 300 uM ferrous ammonium sulfate prepared freshly in 50 mM sulfuric acid. 8, 9; Two absorbance readouts were obtained at 405 nm and at 573 nm using a ViewLux high-throughput CCD plate imager (Perkin-Elmer). The 573 to 405 (Read 2 / Read 1) absorbance ratio was used to compute reaction progress.
% is set by controls: 0 for no effect and ±100 for the full control effect; potency is the fitted concentration of half-maximal effect.

Compound	activity change, negative = inhibition	Potency
CCC(CO)Nc1nc2c(c(=O)n(C)c(=O)n2C)n1Cc1c(Cl)cccc1Cl (stereo unspecified)	-8.11%	–
CCN(CC1COc2ccccc2O1)S(=O)(=O)N1CCOCC1 (stereo unspecified)	8.61%	–
Cc1cccc(-c2nc3cnccn3c2NCCC(=O)N2CCCCCC2)c1	-13.1%	–
Cc1ccc(NC(=O)C2Cc3ccccc3O2)cc1S(N)(=O)=O (stereo unspecified)	26.3%	–
O=C(NCCc1ccccn1)c1nc(Cn2cc([N+](=O)[O-])cn2)no1	1.76%	–
CC(=O)c1sc(Nc2ccc(C)c(C)c2)nc1C	-9.89%	–
COC(=O)C[C@H]1C=C[C@@H](NS(=O)(=O)c2ccc(C)cc2)[C@@H](CO)O1	5.66%	–
S=C(NCCc1ccc(Cl)cc1)Nc1ccc(Oc2ccccc2)cc1	–	17.8 µM (active)
O=C(NCCCN1CCCC1=O)c1csc(N2CCN(c3ccccc3F)CC2)n1	-8.23%	–
COc1ccc(C(=O)NC(=S)NNC(=O)CCc2ccccc2)cc1	–	12.6 µM (active)
CC1=C(C)CC(C(=O)NCCN2CCOCC2)C(C(=O)O)C1 (stereo unspecified)	0.372%	–
CC1(C)NC(=O)N(CCCC(=O)Nc2cccc3cccnc23)C1=O	0.0835%	–
COc1ccc(C(=O)NCc2nnc3cc(-c4nc(C)no4)ccn23)cc1	-6.57%	–
COc1ccc(-c2nc3ccccc3n2CCC(C)C)cc1OC	0%	–
O=C(Nc1cc(F)ccc1F)c1cc(C2CC2)nn1-c1ccccc1	28.5%	–
O=S1(=O)CC(N2CCSCC2)CN1Cc1cn(Cc2cccc(Cl)c2)nn1 (stereo unspecified)	-5.84%	–
Cc1ccc([S+](=O)([O-])N2CCC3(CC2)CC(=O)N(c2ccccc2)c2ccccc2O3)cc1	0.498%	–
Cc1ccc(C)c(NC(=O)N2CCCC2c2ccco2)c1 (stereo unspecified)	1.15%	–
CCN(CC)C(=O)C1=C(C)N(Cc2ccc(F)cc2)C(=O)C(CC(=O)NC2CCCC2)C1 (stereo unspecified)	-0.0623%	–
CC1(C)Cc2c(sc3c2c(=O)n(CCO)c(=O)n3CCc2ccccc2)CO1	-41.7%	–
Cc1ccc(S(=O)(=O)n2nc(-c3ccc(Cl)cc3)nc2NCc2ccccc2)cc1	-17.2%	–
COc1ccc(C(=O)/C=C/c2cccc(OC(=O)C3CC3)c2)cc1	-0.582%	–
Cn1c(=O)c2c(nc(Cl)n2CC(=O)N(C2CCCC2)C2CCS(=O)(=O)C2)n(C)c1=O (stereo unspecified)	2.41%	–
O=C(CSc1ccc([N+](=O)[O-])cn1)Nc1ccc(N2CCOCC2)c(Cl)c1	-6.2%	–
COc1cc(Cl)c(C)cc1NC(=O)[C@@H]1CCCN1C(=O)c1cccs1	0.484%	–
COc1ccc(C(=O)NC(=S)NNC(=O)c2c(-c3ccccc3)noc2C)cc1	–	35.5 µM (active)

Compound	activity change, negative = inhibition	Potency
O=C(c1ccccc1)c1cccn1CC(=O)N1CCN(c2ccc(F)cc2)CC1	439%	–
CCOC(=O)C1(C(F)(F)F)N=C(c2ccc(OC)cc2)OC(N(C)C)=N1 (stereo unspecified)	0.631%	–
CC(C)(C)c1ccc(/C=N/NC(=O)c2ccccc2)cc1	27.4%	–
N#Cc1ccccc1S(=O)(=O)N1CCN(Cc2c(O)ccc3ccccc23)CC1	–	11.2 µM (active)
Cc1nnc(SCC(=O)Nc2sc3c(c2C#N)CCCC3)n1CC(C)C	3.74%	–
CC(C)Nc1nc(N(c2ccccc2)c2ccccc2)nc(-n2ccnc2)n1	51.5%	–
CC1CC(=S)Nc2ccccc2N1Cc1ccccc1 (stereo unspecified)	–	44.7 µM (active)
CCc1ccc(Nc2n[n+](-c3ccccc3)c(-c3cccc(Cl)c3Cl)s2)cc1	–	39.8 µM (active)
Cc1[nH]c2ccccc2c1CC(=O)NCc1ccc(CN2CCCC2)cc1	0.463%	–
O=C(/C=C/c1ccccc1O)c1ccc(Cl)cc1Cl	–	39.8 µM (active)
N#CC(C#N)=Cc1ccc(-c2cccc(C(=O)O)c2)o1	-13.7%	–
CCOC(=O)N1CCN(C(=S)Nc2ccc(C)cc2C)CC1	0.181%	–
O=[N+]([O-])c1cccc(-c2noc([C@@H]3C[C@@H](O)CN3Cc3cccnc3)n2)c1	-5.09% [at 176 µM]	–
CCCCCCSc1ccc([C@@H]2[C@H]3C(=O)N(CC)C(=O)[C@H]3[C@]3(C(=O)OC)CCCCN23)cc1	44.9%	–
c1ccc(CNc2ncncc2-c2cccnc2)cc1	–	39.8 µM (active)
NC(=O)c1ccc(S(=O)(=O)N2CCN(C(=O)c3cc4c(s3)CCC4)CC2)cc1	-23.6%	–
O=C(CN(Cc1ccccc1)C(=O)c1ccc2c(c1)OCCO2)NCc1ccc2c(c1)OCO2	-24.4%	–
Cc1ccc(C)c(Oc2coc3cc(OC(=O)C(C)C)ccc3c2=O)c1	-5.82%	–
C=CCNC(=O)O[C@@H]1CC[C@]2(C)C(CC[C@@H](O)[C@H]2CC(=O)N2CCC[C@H]2CO)[C@]1(C)CO (stereo partly specified)	4.47%	–
CCN(CC)CCCCNc1ncc2c(n1)N(C)C(=O)N(c1c(Cl)c(OC)cc(OC)c1Cl)C2	–	34.3 µM (active)
Cc1ccccc1CN(CC1CCCO1)C(=O)c1cccc(CCC(C)(C)O)c1 (stereo unspecified)	80.5%	–
CC(=O)OC1C2COC(O2)C(OC(C)=O)C1OC(C)=O (stereo unspecified)	-25.1%	–
CCc1ccc(N/C(N)=N/c2nc(C)cc(C)n2)cc1	-18.2%	–
CNC(=O)C(=O)NC1CC(C)(C)NC(C)(C)C1	12.8%	–
CCOC(=O)N1CCN(Cc2nc(Cc3cccc(C(F)(F)F)c3)no2)CC1	15.8%	–
